The text below walks through data of the supplement of paper PMC6555819.

What all share (assay): PBM binding z-score (relative to random genomic background probes); higher = stronger binding; sequences stand for … in GC…GCGATTGACAGCGTAGAATGAAGG
Experiment [1] deals with FXR:RXRa (NR concentration 270 nM, RXRa partner concentration 90 nM). The procedure, abridged: (§1)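 Random background probes are the reference for binding z-scores. These scores derive from regression-normalized fluorescence on custom Agilent 4×180K protein-binding microarrays incubated 1 h with ligand-free nuclear receptor dimers. Binding was detected with antibodies against each partner (one per run).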

Experiment [2] has as its system LXRa:RXRa (NR concentration 270 nM, RXRa partner concentration 90 nM). The procedure, abridged: as §1
Experiment [3] relates to LXRa homodimer (NR concentration 270 nM). An outline of the steps: as §1
Experiment [4] has as its system LXRb:RXRa (NR concentration 270 nM, RXRa partner concentration 90 nM). An outline of the steps: as §1
In experiment [5] the test system is LXRb homodimer (NR concentration 270 nM). An outline of the steps: as §1
In experiment [6] the test system is PPARa:RXRa (NR concentration 270 nM, RXRa partner concentration 90 nM). An outline of the steps:
as §1

Experiment [7] relates to PPARg:RXRa (NR concentration 180 nM, RXRa partner concentration 90 nM). The procedure, abridged:
as §1

The test system of experiment [8] is PPARg:RXRa 270nM:90nM, anti-RXR (NR concentration 270 nM, RXRa partner concentration 90 nM). The procedure, abridged: as §1
Experiment [9] concerns PPARg:RXRa 30nM:10nM, anti-RXR (NR concentration 30 nM, RXRa partner concentration 10 nM). The procedure, abridged: as §1
The subject of experiment [10] is PPARg:RXRa 90nM:30nM, anti-RXR (NR concentration 90 nM, RXRa partner concentration 30 nM). An outline of the steps: as §1
Experiment [11] relates to PPARg:RXRa DBDmut IVT, anti-RXR (DBD mutation: RXRa K156A/R161A, NR concentration 270 nM, RXRa partner concentration 90 nM). An outline of the steps:
as §1

Experiment [12] has as its system PPARg:RXRa IVT, anti-PPARg (NR concentration 270 nM, RXRa partner concentration 90 nM). An outline of the steps:
as §1

In experiment [13] the test system is PPARg DBDmut:RXRa IVT, anti-PPARg (DBD mutation: PPARg1 K132A/R137A, NR concentration 270 nM, RXRa partner concentration 90 nM). The procedure, abridged:
as §1

Experiment [14] has as its system PPARg DBDmut IVT, anti-PPARg (DBD mutation: PPARg1 K132A/R137A, NR concentration 270 nM). The procedure, abridged:
as §1

The test system of experiment [15] is PPARg homodimer (NR concentration 180 nM). The procedure, abridged: as §1
For experiment [16], the system named is PXR:RXRa (NR concentration 270 nM, RXRa partner concentration 90 nM). The procedure, abridged: as §1
The test system of experiment [17] is PXR homodimer (NR concentration 270 nM). An outline of the steps: as §1
For experiment [18], the system named is RARa:RXR (NR concentration 270 nM, RXRa partner concentration 90 nM). The procedure, abridged: as §1
In experiment [19] the test system is RARa homodimer (NR concentration 270 nM). The procedure, abridged: as §1
Experiment [20] concerns RARb:RXRa (NR concentration 270 nM, RXRa partner concentration 90 nM). The procedure, abridged:
as §1

In the case of ATACCAAGGTGATCGTGAGGTCGTTGAGACTAAC, the PBM binding z-score in experiment [1] was 1.86; in [2], 1.27; in experiment [3], 0.536; in experiment [4], 0.968; in experiment [5], 0.251; in experiment [6] it was 1.55. Also, the PBM binding z-score in [7] is 0.356; in [8], 0.352; in experiment [9] it was -0.174; in experiment [10], -0.0872; in [11] it was 0.478; in experiment [12], 1.15. The PBM binding z-score was 0.272 in experiment [13]; -0.217 in experiment [14]; 0.626 in [15]; 2.93 in experiment [16]; 1.28 in experiment [17]; 1.91 in [18]. Moreover, the PBM binding z-score in [19] is 0.197; in experiment [20], 1.39.
For the sequence CGTCCAAGGTCCAAGGTCAGTGAAGAGATGACGG, the PBM binding z-score in experiment [1] was 1.55; in [2], 1.08; in experiment [3], 0.179; in experiment [4], 1.1; in [5], -0.433; in [6] it was 2.37. The PBM binding z-score in experiment [7] is 1.65; in experiment [8], 2.35; in experiment [9], 0.473; in experiment [10], 1.66; in [11], -0.345; in experiment [12], 0.595. The PBM binding z-score in [13] was -0.804; in experiment [14] it was -0.592; in [15] it was 1.34; in [16], 1.67; in [17] it was 0.584; in experiment [18], 2.28. Also, the PBM binding z-score in experiment [19] came to 0.674; in [20] it was 3.29.
Turning to CCGACTGGGGCTAAGGTTACCATACTCAGTACGA, the PBM binding z-score in [1] is 0.144; in experiment [2] it was 0.0677; in experiment [3] it was -0.428; in [4], 0.815; in experiment [5], -0.943; in [6] it was 2.71. Also, the PBM binding z-score came out at 5.47 in experiment [7]; 5.55 in [8]; 4.41 in experiment [9]; 5.78 in experiment [10]; 0.598 in [11]; 2.11 in experiment [12]. In addition, the PBM binding z-score in experiment [13] was -0.549; in experiment [14], -0.925; in experiment [15], 0.343; in experiment [16], 0.473; in experiment [17], -0.328; in [18], 1.12. Besides, the PBM binding z-score is -0.0476 in [19] and 1.12 in experiment [20].
As to ACTATTAGTTGAGACGAGGGCGACCGATAGGTTG, the PBM binding z-score in experiment [1] is 0.0775; in experiment [2], -0.2; in experiment [3], 0.0498; in [4], -0.401; in experiment [5], 8.35e-05; in [6], -0.485. The PBM binding z-score in experiment [7] was 0.629; in experiment [8], -0.198; in experiment [9], 0.0514; in [10] it was -0.0518; in [11], 0.0234; in experiment [12] it was -0.184. Besides, the PBM binding z-score is 0.772 in experiment [13]; 0.784 in experiment [14]; 0.303 in experiment [15]; 0.205 in experiment [16]; 0.117 in experiment [17]; 0.144 in experiment [18]. The figures for the PBM binding z-score in [19] and in [20] were 0.456 and 0.332, respectively.
Regarding ATCTCTAGGTAAAGAGAGTTCAGTGAATGCAAAT, the PBM binding z-score in [1] stood at 0.502; in experiment [2], 4.09; in experiment [3], 1.76; in experiment [4] it was 1.41; in experiment [5] it was 0.27; in [6], 1.34. For the same sequence, the PBM binding z-score in [7] turned out to be 0.263; in experiment [8], 0.567; in experiment [9] it was 0.0587; in experiment [10], 0.356; in experiment [11], 2.17; in experiment [12] it was 1.38. For the same sequence, the PBM binding z-score was 0.459 in experiment [13]; 0.197 in experiment [14]; 0.502 in [15]; 3.71 in experiment [16]; 3.18 in experiment [17]; 0.79 in [18]. In addition, the PBM binding z-score turned out to be 0.685 in experiment [19] and 1.16 in experiment [20].
In the case of GCTGACGGGTCAAAGGTTATAGCATGAATAGAAT, the PBM binding z-score in [1] is 7.43; in experiment [2], 5.45; in experiment [3], 0.433; in experiment [4], 5.53; in [5], -0.231; in experiment [6], 6.99. Also, the PBM binding z-score in experiment [7] is 9.41; in [8], 8.11; in experiment [9] it was 7.21; in [10], 8.55; in experiment [11], 1.23; in [12], 4.56. The PBM binding z-score was determined as 0.893 in experiment [13]; 0.679 in [14]; 3.42 in [15]; 5.8 in [16]; 0.288 in experiment [17]; 8.03 in [18]. Also, the PBM binding z-score in experiment [19] is 0.75; in experiment [20], 4.63.
TCTATTAGTCGATTAGGGCAACCGAAACAGCGGA: the PBM binding z-score in experiment [1] worked out at 0.523; in [2], 0.509; in [3] it was 0.385; in experiment [4] it was 0.608; in experiment [5] it was 0.293; in experiment [6], 0.759. For the same sequence, the PBM binding z-score in experiment [7] was 0.292; in experiment [8], 2.12; in [9] it was 3.61; in [10] it was 2.99; in experiment [11], 2.06; in experiment [12], 1.15. The PBM binding z-score is 1.13 in experiment [13]; 0.942 in experiment [14]; 0.0705 in experiment [15]; 0.419 in experiment [16]; -0.106 in experiment [17]; 0.574 in experiment [18]. The PBM binding z-score is 0.642 in experiment [19] and 0.697 in [20].
